In all, about 5,500 compounds went through this assay and about 2,000 (36%) were called active. Not shown: some 18% with an inconclusive outcome. Cut-off read from the data, not from the text of the source: active = normalized growth mostly below about 0.91 (no sharp cut-off); inconclusive = no clear call, values can overlap the other calls; inactive = mostly above about 0.92. The list shows a part of the results.
Experiment: chemical genetic growth profiling, strain panel (AID 1159580);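 note: tested at 20 µM; growth read once vehicle control cultures reached saturation at 30 °C; 1 = growth at the plate median or of vehicle wells; lower values mean less growth of the strain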
Conditions: growth OD

Measured: normalized growth

O=C1NC(=O)C(=O)C(=O)N1
inactive: S. cerevisiae deletion strains, locus YJR075W, strain HOC1, stronger effect = lower value 1.04 | S. cerevisiae deletion strains, locus YKL009W, strain mrt4, stronger effect = lower value 0.992 | S. cerevisiae deletion strains, locus YKL068W, stronger effect = lower value 0.997 | S. cerevisiae deletion strains, locus YKL085W, strain MDH1 (second series), stronger effect = lower value 1 | S. cerevisiae deletion strains, locus YKL085W, strain MDH1, stronger effect = lower value 1 | S. cerevisiae deletion strains, locus YKL160W, strain elf1, stronger effect = lower value 0.989 | S. cerevisiae deletion strains, locus YKL190W, strain CNB1, stronger effect = lower value 1.01 | S. cerevisiae deletion strains, locus YKR001C, strain vps1, stronger effect = lower value 0.994 | S. cerevisiae deletion strains, locus YKR026C, strain gcn3, stronger effect = lower value 0.992 | S. cerevisiae deletion strains, locus YKR091W, strain srl3, stronger effect = lower value 0.989 | S. cerevisiae deletion strains, locus YLL001W, strain dnm1, stronger effect = lower value 0.994 | S. cerevisiae deletion strains, locus YLL026W, stronger effect = lower value 0.998 | S. cerevisiae deletion strains, locus YLL041C, strain sdh2, stronger effect = lower value 1 | S. cerevisiae deletion strains, locus YLR027C, strain aat2, stronger effect = lower value 1 | S. cerevisiae deletion strains, locus YLR039C, strain RIC1, stronger effect = lower value 1.04 | S. cerevisiae deletion strains, locus YLR058C, strain SHM2, stronger effect = lower value 1.02 | S. cerevisiae deletion strains, locus YLR102C, strain apc9, stronger effect = lower value 0.987 | S. cerevisiae deletion strains, locus YLR113W, strain HOG1, stronger effect = lower value 0.967 | S. cerevisiae deletion strains, locus YLR221C, strain rsa3, stronger effect = lower value 0.99 | S. cerevisiae deletion strains, locus YLR258W, strain gsy2, stronger effect = lower value 1.01 | S. cerevisiae deletion strains, locus YLR262C, strain YPT6 (second series), stronger effect = lower value 0.989 | S. cerevisiae deletion strains, locus YLR262C, strain YPT6, stronger effect = lower value 1.04 | S. cerevisiae deletion strains, locus YLR268W, strain sec22, stronger effect = lower value 0.968 | S. cerevisiae deletion strains, locus YLR320W, strain mms22, stronger effect = lower value 0.994 | S. cerevisiae deletion strains, locus YLR330W, strain CHS5, stronger effect = lower value 1.01 | S. cerevisiae deletion strains, locus YLR342W, strain FKS1 (second series), stronger effect = lower value 1.05 | S. cerevisiae deletion strains, locus YLR342W, strain FKS1, stronger effect = lower value 0.975 | S. cerevisiae deletion strains, locus YLR357W, strain rsc2, stronger effect = lower value 0.952 | S. cerevisiae deletion strains, locus YLR370C, strain arc18, stronger effect = lower value 0.982 | S. cerevisiae deletion strains, locus YLR371W, strain rom2, stronger effect = lower value 0.978 | S. cerevisiae deletion strains, locus YLR384C, strain iki3, stronger effect = lower value 0.99 | S. cerevisiae deletion strains, locus YLR418C, strain cdc73, stronger effect = lower value 0.991 | S. cerevisiae deletion strains, locus YML016C, strain PPZ1, stronger effect = lower value 1.01 | S. cerevisiae deletion strains, locus YML032C, strain rad52, stronger effect = lower value 0.976 | S. cerevisiae deletion strains, locus YML120C, strain ndi1, stronger effect = lower value 0.99 | S. cerevisiae deletion strains, locus YML124C, strain tub3, stronger effect = lower value 0.993 | S. cerevisiae deletion strains, locus YMR058W, strain fet3, stronger effect = lower value 0.999 | S. cerevisiae deletion strains, locus YMR078C, strain ctf18, stronger effect = lower value 0.98 | S. cerevisiae deletion strains, locus YMR125W, strain sto1, stronger effect = lower value 0.982 | S. cerevisiae deletion strains, locus YMR129W, stronger effect = lower value 0.982 | S. cerevisiae deletion strains, locus YMR205C, strain PFK2, stronger effect = lower value 1 | S. cerevisiae deletion strains, locus YMR223W, strain ubp8, stronger effect = lower value 1.01 | S. cerevisiae deletion strains, locus YMR231W, strain pep5, stronger effect = lower value 0.98 | S. cerevisiae deletion strains, locus YMR263W, strain SAP30, stronger effect = lower value 1.01 | S. cerevisiae deletion strains, locus YMR307W, strain GAS1, stronger effect = lower value 1.03 | S. cerevisiae deletion strains, locus YNL067W, strain RPL9B, stronger effect = lower value 1.01 | S. cerevisiae deletion strains, locus YNL071W, strain lat1, stronger effect = lower value 0.988 | S. cerevisiae deletion strains, locus YNL128W, strain TEP1, stronger effect = lower value 1.02 | S. cerevisiae deletion strains, locus YNL153C, strain GIM3, stronger effect = lower value 1.02 | S. cerevisiae deletion strains, locus YNL183C, strain NPR1, stronger effect = lower value 0.912 | S. cerevisiae deletion strains, locus YNL209W, strain ssb2, stronger effect = lower value 0.985 | S. cerevisiae deletion strains, locus YNL233W, strain BNI4, stronger effect = lower value 1.01 | S. cerevisiae deletion strains, locus YNL248C, strain rpa49, stronger effect = lower value 0.996 | S. cerevisiae deletion strains, locus YNL250W, strain rad50, stronger effect = lower value 0.995 | S. cerevisiae deletion strains, locus YNL271C, strain bni1, stronger effect = lower value 0.995 | S. cerevisiae deletion strains, locus YNL298W, strain CLA4, stronger effect = lower value 0.999 | S. cerevisiae deletion strains, locus YNL307C, strain MCK1, stronger effect = lower value 1.01 | S. cerevisiae deletion strains, locus YNL322C, strain KRE1 (second series), stronger effect = lower value 0.989 | S. cerevisiae deletion strains, locus YNL322C, strain KRE1, stronger effect = lower value 1.01 | S. cerevisiae deletion strains, locus YNR049C, strain mso1, stronger effect = lower value 0.988 | S. cerevisiae deletion strains, locus YNR052C, strain pop2, stronger effect = lower value 0.971 | S. cerevisiae deletion strains, locus YOL006C, strain TOP1, stronger effect = lower value 1.1 | S. cerevisiae deletion strains, locus YOL012C, strain htz1 0.951 | S. cerevisiae deletion strains, locus YOL147C, strain pex11, stronger effect = lower value 0.998 | S. cerevisiae deletion strains, locus YOR001W, strain rrp6, stronger effect = lower value 0.969 | S. cerevisiae deletion strains, locus YOR061W, strain CKA2, stronger effect = lower value 1.01 | S. cerevisiae deletion strains, locus YOR069W, strain VPS5, stronger effect = lower value 1.01 | S. cerevisiae deletion strains, locus YOR070C, strain gyp1, stronger effect = lower value 0.984 | S. cerevisiae deletion strains, locus YOR080W, strain dia2, stronger effect = lower value 0.99 | S. cerevisiae deletion strains, locus YOR083W, strain WHI5, stronger effect = lower value 0.996 | S. cerevisiae deletion strains, locus YOR106W, strain vam3, stronger effect = lower value 0.99 | S. cerevisiae deletion strains, locus YOR136W, strain idh2, stronger effect = lower value 0.996 | S. cerevisiae deletion strains, locus YOR144C, strain elg1, stronger effect = lower value 0.987 | S. cerevisiae deletion strains, locus YOR184W, strain ser1, stronger effect = lower value 0.997 | S. cerevisiae deletion strains, locus YOR231W, strain MKK1, stronger effect = lower value 0.964 | S. cerevisiae deletion strains, locus YOR265W, strain rbl2, stronger effect = lower value 1.01 | S. cerevisiae deletion strains, locus YOR270C, strain vph1, stronger effect = lower value 1.07 | S. cerevisiae deletion strains, locus YOR290C, strain snf2, stronger effect = lower value 0.983 | S. cerevisiae deletion strains, locus YOR316C, strain cot1, stronger effect = lower value 0.987 | S. cerevisiae deletion strains, locus YPL051W, strain arl3, stronger effect = lower value 1.01 | S. cerevisiae deletion strains, locus YPL055C, strain LGE1, stronger effect = lower value 1.04 | S. cerevisiae deletion strains, locus YPL078C, strain atp4, stronger effect = lower value 0.987 | S. cerevisiae deletion strains, locus YPL106C, strain sse1, stronger effect = lower value 0.99 | S. cerevisiae deletion strains, locus YPL240C, strain hsp82, stronger effect = lower value 0.995 | S. cerevisiae deletion strains, locus YPL241C, strain CIN2, stronger effect = lower value 1.01 | S. cerevisiae deletion strains, locus YPL256C, strain CLN2, stronger effect = lower value 0.955 | S. cerevisiae deletion strains, locus YPR119W, strain clb2, stronger effect = lower value 0.983 | S. cerevisiae deletion strains, locus YPR141C, strain kar3, stronger effect = lower value 0.994 | S. cerevisiae deletion strains, locus YPR163C, strain tif3, stronger effect = lower value 0.987 | S. cerevisiae deletion strains, locus YPR167C, strain met16, stronger effect = lower value 0.986 | S. cerevisiae deletion strains, strain wtn01, stronger effect = lower value 0.98 | S. cerevisiae strains, strain wild type, stronger effect = lower value 1.02
